Source: PubChem BioAssay
Shown are actives, neighbours in structure and some others; about 2% of the full set was active somewhere.
SUMO Mot1 rescue: blocks SUMOylation pathway, rescuing yeast Mot1-301 growth. growth rescue, % at 18.8 µM. S. cerevisiae Mot1-301 growth rescue, ATP luminescence, 38.5C; percent above DMSO median, 100 means doubled. 1% of 320,000 active;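 active means every valid replicate shows activation above 250% relative to neutral control wells; inactive means the rest, any valid replicate at or below 250%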;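 further: OY570 slx delta 5 strain wells were the positive control but not used for scaling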
MsrA inh: bovine MsrA inhibition | purified bovine MsrA, absorbance read-out | inhibition, % at 15.5 µM | 0.75% of 360,000 active; in the data active means inhibition above about 4.5%;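 further: 0% = vehicle wells with enzyme and 100% = reference inhibitor wells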
PKA-R2B activ: activators of human PKA-R2B complex; P22694+P31323; PKA-R2B holoenzyme dissociation, Cy5-IP20 fluorescence polarization; R2B truncated from residue 108, S112A mutant; 0% DMSO only, 100% 113 µM cGMP; activation, % at 11.4 µM; 0.079% of 340,000 active; AID 504700;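 active means activation above a cutoff set at the mean over all compounds plus 3 SD, cut at about 18% in these data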;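 further: higher means more holoenzyme dissociation and a rise in polarization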
Target sequence (P31323 whole entry, looked up, other chains not shown, the tested form may be a part): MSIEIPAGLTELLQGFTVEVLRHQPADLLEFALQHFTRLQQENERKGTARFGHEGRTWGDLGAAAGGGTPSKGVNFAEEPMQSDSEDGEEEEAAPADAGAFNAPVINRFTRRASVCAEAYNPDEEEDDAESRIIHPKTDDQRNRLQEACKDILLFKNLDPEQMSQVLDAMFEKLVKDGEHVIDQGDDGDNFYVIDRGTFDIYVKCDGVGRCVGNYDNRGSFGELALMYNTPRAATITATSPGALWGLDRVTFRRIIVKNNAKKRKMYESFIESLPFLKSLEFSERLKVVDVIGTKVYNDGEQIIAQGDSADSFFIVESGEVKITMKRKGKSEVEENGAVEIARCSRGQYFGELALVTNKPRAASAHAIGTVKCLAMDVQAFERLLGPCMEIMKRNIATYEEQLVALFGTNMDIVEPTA
PKA-R1A activ: activators of PKA-R1A complex; PKA-R1A dissociation, Cy5-IP20 fluorescence polarization; scaled: DMSO 0%, 113 µM cGMP 100%; activation, % at 11.4 µM; 0.083% of 340,000 active; AID 504707;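 active means percent activation above the mean of all tested compounds plus 3 SD, cut at about 19% in these data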;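 further: higher means more PKAc released from R1A so a rise in polarization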
bovine MsrA act: bovine methionine sulfoxide reductase A activation; purified bovine MsrA, absorbance read-out; activation, % at 10.6 µM; 0.3% of 360,000 active; AID 602163; in the data active means activation above about 7.5%;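 further: 0% = vehicle and 100% = reference activator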
MsrA act confirm: bovine methionine sulfoxide reductase A activation confirmed. AID 602270. purified bovine MsrA, absorbance read-out. activation, % at 10.6 µM. shares compounds with bovine MsrA act. 12% of 1,000 active; in the data active means activation above about 4%;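 further: enzyme coupled to thioredoxin and thioredoxin reductase with NADPH; 0% = vehicle wells and 100% = reference activator wells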
Active calls of the source: *; / = no result given.

SMILES	SUMO Mot1 rescue	MsrA inh	PKA-R2B activ	PKA-R1A activ	bovine MsrA act	MsrA act confirm
C#CCNC(=O)C[C@H]1C[C@@]2(C(=O)OC)C(=C[C@H](COCc3ccccc3)O[C@@H]2C)N(CCC2=CCCCC2)C1=O	/	0	/	/	/	/
O=C1NC(Cc2cnc[nH]2)C(=O)N2CCCC12 (stereo not given)	/	0	/	/	/	/
CCOc1ccc(-c2cccc(NC(=O)COc3ccccc3)c2)nn1	61	/	9	9	8.8*	1
CC(=O)Nc1ccc(S(=O)(=O)N2c3ccccc3NC(=O)CC2C)c(Cl)c1 (stereo not given)	27	0	/	/	12*	1
Cc1ccccc1-n1sc2cc(F)ccc2c1=O	702	1	-7	7	15*	9.7*
Cc1c(NC(=O)c2ccc(C(C)(C)C)cc2)cccc1[N+](=O)[O-]	-8	2	-11	-6	11*	-1
CC(C)COC(=O)c1ccc(N2C(=O)c3ccccc3C2=O)cc1	-8	-1	-20	-8	7.9*	5.5*
O=C1N[C@@H](Cc2ccccc2)C(=O)N2[C@H]1CSCCS2(=O)=O	/	0	/	/	/	/
S=c1nc(-c2ccco2)[nH][nH]1	-22	0	-3	-6	8.2*	2
CN(C)c1nc(OCCNC(=O)Nc2ccccc2)nc(N2CCCCC2)n1	-1	1	-11	2	-3	/
CCNC(=O)N(C)c1nncnc1C(=O)NC	/	-1	-5	3	21*	-2
C[C@H]1CN([C@@H](C)CO)C(=O)c2cc(C#CC3(O)CCCC3)cnc2O[C@H]1CN(C)C(=O)C1CC1	/	0	-9	-3	-1	/
COc1cccc(C(=O)N[C@H](C(=O)N2CCC[C@H]2C(=O)NCc2ccccc2)c2ccccc2)c1	/	0	/	/	/	/
COc1ccc(NC(=O)C2=CC(c3ccco3)=NS(=O)(=O)N2C)cc1	/	3	5	-1	-1	/
Cn1c(N=Nc2ccccc2)nc2ccccc21	-44	1	6	-4	7.7*	-1
OCCCCCCNc1ccc(CCO)cc1	/	-1	/	/	8.6*	0
CC1CC(=O)Nc2ccccc2N1S(=O)(=O)c1ccc(Cl)cc1 (stereo not given)	-1	-1	-1	-3	-2	/
Cc1ccc(-c2nnc(SCC#CCOC(=O)c3ccco3)o2)cc1	11	1	3	-4	-1	/
COc1cc(NC(=O)c2ccc(C)cc2)c(OC)cc1NC(=O)CN1CCCCC1	13	2	3	2	-3	/
OC(c1ccccc1)(c1ccccc1)C1CCN(CCCOc2cccc(F)c2)CC1	/	1	/	/	/	/
COc1cccc(-c2cc(C(F)(F)F)n3nc(N)nc3n2)c1	543	3	2	8	14*	-3
COc1ccc(C2CC(=O)C(c3cccc(F)c3)=CN2Cc2ccccc2)cc1 (stereo not given)	/	0	/	/	/	/
O=C(O)c1cccc(N/N=C/c2cc(Br)cc(Br)c2O)c1	124	2	-9	-11	-8	/
COCc1cc(=O)[nH]c(=S)[nH]1	5	1	-7	-7	9.9*	5.0*
Cn1c2c(c(=O)n(C)c1=O)C(C(F)(F)F)(C(F)(F)F)N=C(c1ccc(Cl)cc1)N2	-6	/	-3	-8	-6	/
SMILES	SUMO Mot1 rescue	MsrA inh	PKA-R2B activ	PKA-R1A activ	bovine MsrA act	MsrA act confirm
CCCc1cc(C(=O)Cc2ccc(F)cc2)c(O)cc1O	13	1	-12	-8	22*	-2
COc1ccc(NC(=O)NC(C)c2ccccc2)cc1 (stereo not given)	-5	-1	-4	-9	17*	-1
O=C(COC(=O)c1ccc(F)c(S(=O)(=O)N2CCOCC2)c1)c1ccccc1	-5	0	11	16	-1	/
COc1ccc(-c2noc(N3CCC(C(=O)NCCCN4CCCC(C)C4)CC3)n2)cc1 (stereo not given)	-8	-1	-1	1	8.7*	0
CCn1c(=O)c(C(=O)NCc2ccccc2)c(O)c2ccccc21	-5	-1	1	-14	-9	/
NC(=O)c1ncn([C@@H]2O[C@H](C(=O)N[C@H](Cc3c[nH]c4ccccc34)C(=O)NCC(=O)N3CCCCC3)[C@@H](O)[C@H]2O)n1	/	0	/	/	/	/
CCc1ccc(CN(C)Cc2nc(COc3ccccc3)no2)nc1	-8	1	0	-5	7.9*	-1
O=C(Cn1cc(C(F)(F)F)ccc1=O)Nc1ccc2c(c1)OCO2	/	-1	3	-1	-1	/
C[C@@H]1CN([C@H](C)CO)C(=O)c2cc(Br)cnc2O[C@H]1CN(C)Cc1ccccc1F	/	1	/	/	/	/
COc1ccc(-c2cc(=O)[nH]c(N3CCN(Cc4ccccc4)CC3)n2)cc1	8	0	2	1	-5	/
CC(Oc1ccc2c(c1)oc(=O)c1ccccc12)C(=O)NCCCN1CCOCC1 (stereo not given)	396	1	3	2	-1	/
O=c1sc(N2CCN(c3ccc(F)cc3)CC2)nc2ccsc12	3	1	6	-5	7.8*	-2
COc1ccc(OC)c2nc3c(C(=O)NCCN(C)C)cccc3nc12	/	0	-11	-4	21*	12*
CN(CCCC1CCCC1)C(=O)c1cc(COc2ccc(F)cc2F)on1	-19	0	4	7	9.1*	1
CC1(C)CC(=O)C(C(N)=NC(=O)c2ccc([N+](=O)[O-])cc2)=C(O)C1	9	-1	3	-1	17*	-1
O=C(N[C@H](C(=O)N1CCC[C@H]1C(=O)NC1CCCC1)c1ccccc1)c1ccc(Cl)c(Cl)c1	/	0	/	/	/	/
O=C(N/N=C/c1ccccc1)c1cc(=O)[nH]c2ccccc12	-3	1	-20	-2	-11	/
O=c1c2cc(F)ccc2sn1-c1ccccc1	73	0	-6	-5	15*	9.8*
CC1CC(C)CN(CCCNC(=O)c2cn(C)c3ccc(S(=O)(=O)N4CCCC4)cc3c2=O)C1 (stereo not given)	9	1	1	-11	-9	/
Cc1ccc(S(=O)(=O)N2CCCc3nc(C)c(C)cc32)cc1	/	0	/	/	/	/
COc1ccc(CCNS(=O)(=O)c2ccc(C3CNC(=O)C3)cc2)cc1OC (stereo not given)	-10	0	-12	1	9.5*	-2
O=C(COC(=O)c1ccc(Br)o1)Nc1ncc(Cl)cc1Cl	-7	-1	11	-8	-4	/
CC(C)C[C@H]1COc2cc(N3CC[C@@H](O)C3)ccc2S(=O)(=O)N1	/	0	/	/	9.9*	0
C(=Nc1ccc(N2CCOCC2)cc1)c1c[nH]c2ccccc12	327	0	-9	-8	12*	0
CCCCN(C)C(=O)c1cc2cc3ccc(OC)cc3nc2o1	245	2	3	4	17*	0
CC(C)CNc1nc(=S)nc(N(C)C)[nH]1	95	1	6	-5	8.3*	4.2*
